High-throughput results as filed in PubChem BioAssay.
SF1 inhibitor = SF-1 (human) inhibition; Q13285; CHO-K1 Gal4-SF-1 LBD luciferase reporter; inhibition, % at 10 µM; hit rate 0.55% among 65,000; AID 525;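 active = inhibition above the mean inhibition of all tested compounds plus 3 SD, cut at about 48% in these data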;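 also: 0% = SF-1 transfected cells with DMSO and 100% = mock-transfected cells lacking SF-1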
Target sequence (Q13285 whole entry, looked up, the tested form may be a part): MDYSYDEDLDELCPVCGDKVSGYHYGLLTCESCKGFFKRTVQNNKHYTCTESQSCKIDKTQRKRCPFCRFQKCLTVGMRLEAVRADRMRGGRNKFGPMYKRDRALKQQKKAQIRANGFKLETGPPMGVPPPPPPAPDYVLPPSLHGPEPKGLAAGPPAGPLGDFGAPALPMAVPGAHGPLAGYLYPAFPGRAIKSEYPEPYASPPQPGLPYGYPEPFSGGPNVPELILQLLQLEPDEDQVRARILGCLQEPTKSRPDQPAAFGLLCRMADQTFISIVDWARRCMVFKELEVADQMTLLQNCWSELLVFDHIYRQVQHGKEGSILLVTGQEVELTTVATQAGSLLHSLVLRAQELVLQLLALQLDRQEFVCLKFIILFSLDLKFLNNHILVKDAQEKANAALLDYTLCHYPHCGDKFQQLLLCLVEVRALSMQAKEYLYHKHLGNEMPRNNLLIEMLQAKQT
An asterisk follows results filed as active. Many of the other results were omitted from the sample, so hits are more common in it than they were.

SMILES	SF1 inhibitor
CCSc1nnc(Nc2ccccc2)s1	-53.8
O=C(CCC1(C(=O)O)CCC(=O)NC1)NCc1ccccc1 (stereo unspecified)	-20.2
NC(=O)c1cc(Cl)cn(-c2ccccc2)c1=O	24.0
COc1ccc(CCCc2nnc(SCC(=O)Nc3nccs3)n2C)cc1C	-0.9
Cc1nnc(SC(=O)N2c3ccccc3Sc3ccccc32)s1	65.1*
Cc1oc2cc3c(C(=O)OCCN(C)C)c(C)oc3cc2c1C(=O)OCCN(C)C	79.4*
COc1ccc(-c2nc(-c3ccncc3)no2)cc1OC	-73.8
CCOC(=O)N1CCN(C(=O)CN(C)S(=O)(=O)c2ccc(OC)c(OC)c2)CC1	-0.2
CC[C@H]1OC(=O)C[C@@H](O)[C@H](C)[C@@H](O[C@@H]2O[C@H](C)C[C@H](N(C)C)[C@H]2O)[C@@H](CC=O)C[C@@H](C)C(=O)C=C[C@]2(C)O[C@H]2[C@@H]1C	9.0
O=C(Cn1nc(Cc2cccnc2)c2ccccc2c1=O)NCc1ccc2c(c1)OCO2	-4.1
COc1ccc(NC(=O)c2ccco2)c(NC(=O)Cc2cccs2)c1	-6.6
COc1cccc(CNC(=O)c2nnn(CC(=O)Nc3ccc(C)c(C)c3)c2N)c1	56.0*
COc1ccc(C(CCc2ccc(C)o2)NC(=O)Nc2ccc(OC)cc2OC)cc1 (stereo unspecified)	5.9
CCOCCCNc1ccc(-c2ccccc2)nn1	-58.2
O=C(NCc1ccccc1)c1noc2c1CCCCC2	-52.5
Cc1ccc(OCC(=O)Nc2ccc(N3CCOCC3)cc2)cc1	-1.5
N#Cc1c(N2CCCC2)nc(N)c2c(N)nc(N3CCCC3)cc12	-49.5
CCn1nccc1C(=O)Nc1ccc(Cl)cc1Cl	-66.7
O=C(Nc1nc2ccccc2[nH]1)c1ccccc1F	83.6*
O=C(CCN1C(=O)c2ccccc2C1=O)OCn1nnc2ccccc2c1=O	3.6
Cc1cccc(-n2ncc3c(N4CC(C)CC(C)C4)ncnc32)c1 (stereo unspecified)	-50.7
Cn1nnnc1NCc1c(F)cccc1Cl	1.5
c1ccc(N2CCN(c3nc4cc5c(cc4s3)OCO5)CC2)cc1	-54.6
Cc1csc(NC(=O)c2ccoc2C)n1	-56.1
O=C(Nc1nc2cc3c(cc2s1)OCO3)C1=COCCO1	62.2*
SMILES	SF1 inhibitor
CC(=O)c1cccc(S(=O)(=O)N2CCN(c3nc4cc(C)cc(C)c4cc3C#N)CC2)c1	1.3
CCCCNC1C(CC)C(CCC)C(C#N)(C#N)C1(C#N)C#N (stereo unspecified)	22.3
CCOC(=O)C1CCN(Cc2ccc(O)c3ncccc23)CC1	76.9*
CCOc1cc(CNC(=O)CN2C(=O)c3ccccc3S2(=O)=O)ccc1OC	9.0
O=C(NCC1CCCO1)c1cccc(-n2cnnn2)c1 (stereo unspecified)	12.5
C=CS(=O)(=O)c1ccc(Oc2ccc(S(=O)(=O)C=C)cc2)cc1	96.6*
CC(=O)Cc1nsc(NC(=O)c2cc(-c3cccc(C(F)(F)F)c3)oc2C)n1	-2.2
Cc1cccc(-n2ncc3c(NCCCO)ncnc32)c1	-67.4
NC(=O)c1ccsc1NC(=O)COc1ccccc1	-67.6
COCCCNC(=O)c1ccc(NS(C)(=O)=O)cc1	2.1
CCc1nnc(NC(=O)CSc2nc(C)c3c(c2C#N)CCCC3)s1	-54.7
O=C(NCC(=O)N(Cc1cccs1)C(C(=O)NC1CCCC1)c1ccco1)c1cccs1 (stereo unspecified)	-3.9
c1csc(-c2ccc3ccccc3n2)c1	-78.9
CC(C)N(C=O)C1(C(=O)NC2CCCCC2)CCCCC1	-0.4
Cc1ccc2nc(-c3ccccc3)cn2c1	89.2*
Clc1ccc(OCc2nn3c(-c4ccccc4)nnc3s2)c(Cl)c1	10.0
COc1ccc(Nc2nc(C)c3ccccc3n2)cc1	-98.7
COC(=O)Nc1ccc(OCc2ccccc2)cc1	-71.6
[O-][N+]1=c2ccc(Nc3ccccc3)cc2=NC12CCCCC2	61.8*
CCCCn1cnc2c(cnn2-c2ccc(Cl)cc2)c1=O	-64.8
O=C(Cn1cc2c(n1)CCCC2)NCC1CCCO1 (stereo unspecified)	3.7
Cc1ccc(S(=O)(=O)N(CC(=O)NCc2ccncc2)C2CCCCC2)cc1	-8.9
O=c1[nH]c2cccnc2n1Cc1ccco1	-15.5
Cn1c(=O)c2c(nc(SCCN3CCOCC3)n2Cc2ccc(Cl)cc2)n(C)c1=O	4.2
COC(=O)CCc1c(C)nn(-c2ccccc2)c1C	-9.2
SMILES	SF1 inhibitor
COc1ccc(-n2nc(C(=O)NCc3ccco3)c3c4ccccc4n(C)c3c2=O)cc1	26.2
CCOC(=O)N1CCC(NC(=O)C2CCN(Cc3nc(-c4ccc(CC)cc4)oc3C)CC2)CC1	16.2
CCN1CCN(Cc2nc3c(c(=O)n(C)c(=O)n3C)n2CCCc2ccccc2)CC1	8.7
CCN(CC)c1ccc(-c2nn3c(-c4cccnc4)nnc3s2)cc1	6.6
O=C(CCOc1ccccc1)Nc1ccc(S(=O)(=O)N2CCCC2)cc1	-1.5
CCOC(=O)c1sc(NC(=O)c2cc3c(C)nn(-c4ccccc4)c3s2)nc1C	7.6
O=C(/C=C\Nc1ccccn1)c1ccc(Cl)cc1	64.1*
CCOC(=O)c1ccccc1NC(=O)COC(=O)C1=COCCO1	4.1
Cc1csc(NC(=O)Cc2nn(C)c(=O)c3ccccc23)n1	54.1*
COc1cccc(C(=O)N2CCN(Cc3cccc(F)c3)CC2)c1	1.5
CCCCOc1ccc(C(=O)O)cc1	12.5
CCCc1nnc(NC(=O)CCC(=O)N2CCCCCC2)s1	7.7
O=C(O)c1ccc(COc2c(F)c(F)cc(F)c2F)cc1	-17.5
Cc1ccc(NC(=O)NC2CCCCC2)cc1Cl	-73.8
CCSc1nnc(NC(=O)c2cc3c(s2)CCCC3)s1	-51.6
Cc1ccc(-c2ccc(OCC(=O)N3CCOCC3)cc2)cc1	1.8
O=C(COc1ccc(-c2ccccc2)cc1)N1CCN(C(=O)c2cccnc2)CC1	-16.3
Cc1ccnc(SCC(=O)Nc2sc3c(c2C#N)CCCC3)n1	76.0*
CCOC(=O)CNc1nc(OCC#N)nc(N2CCOCC2)n1	3.1
Cc1ccc2c(c1)C(N1CCCC1=O)CC(c1ccco1)N2 (stereo unspecified)	-57.7
Cc1ccc(S(=O)(=O)c2nc(-c3ccco3)oc2SCC(=O)NCC2CCCO2)cc1 (stereo unspecified)	-8.0
Cc1ccc(Cl)cc1N1CCN(Cc2nc3c(c(=O)[nH]c(=O)n3C)n2Cc2ccccc2F)CC1	-2.2
c1ccc(N2CCN(c3nc4cc5c(cc4s3)OCCO5)CC2)cc1	-61.4
COC(=O)C1CCN(C(=O)NC(C)(C)C)CC1	18.0
O=S(=O)(NCc1csc(-c2ccccc2)n1)c1ccc(Cl)s1	11.7
SMILES	SF1 inhibitor
CCCc1nc(-c2ccc(-c3ccc(F)cc3)cc2)no1	-53.3
Clc1cc(Cl)c2nc(N3CCOCC3)sc2c1	-57.5
COc1cccc(Cn2c(NCc3ccco3)nc3c2c(=O)n(C)c(=O)n3C)c1	62.6*
c1ccc(-c2noc(-c3ccc4ccccc4c3)n2)cc1	50.4*
CC(C)c1ccc2oc(-c3cc(N)ccc3O)nc2c1	59.8*
c1cncc(-c2nnc(SCc3nc4ccccc4[nH]3)o2)c1	56.3*
CC1CCCCN1C(=O)C1CC(c2ccc(F)cc2)=NO1 (stereo unspecified)	-62.6
COc1ccc(N=CC2=C(O)CC(C)(C)CC2=O)cc1	-87.2
O=C(c1cnsn1)N1CCN(c2ccccn2)CC1	-3.7
COc1ccc(CCNC(=O)CN2CCCc3ccccc32)cc1OC	-17.0
COc1ccc(C(=O)Nc2ccccc2-c2nnn(CC(=O)NCc3ccco3)n2)cc1	7.6
CCSc1nnc(NC(=O)CSc2nc3c(c(=O)n2-c2ccccc2)SCC3)s1	3.3
Cc1nc(N2CCN(c3ccccc3)CC2)[nH]c(=O)c1Cc1cccc2ccccc12	52.0*
CC1CC(C)CN(C(=O)CSc2nnc(-c3ccc(Cl)s3)o2)C1 (stereo unspecified)	5.1
